The campaign covered roughly 5,500 compounds. About 2,000 (36%) were called active. About 18% were inconclusive and are not listed. Some of the results follow. A number with no mark means an inactive call. Cut-off read from the data, not from the text of the source: active = normalized growth mostly below about 0.91 (no sharp cut-off); inconclusive = no clear call, values can overlap the other calls; inactive = mostly above about 0.92.
Assay: chemical genetic growth profiling, strain panel (AID 1159580);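 note: tested at 20 µM; growth read once vehicle control cultures reached saturation at 30 °C; 1 = growth at the plate median or of vehicle wells; lower values mean less growth of the strain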
Conditions: S. cerevisiae deletion strains, growth OD

Cc1csc(NC(=O)Nc2ccc(C(F)(F)F)cc2)c1
normalized growth (locus YAR019C, strain CDC15, hits give low values): 0.971 | normalized growth (locus YBL105C, strain PKC1, hits give low values): 0.98 | normalized growth (locus YBR135W, strain CKS1, hits give low values): 0.963 | normalized growth (locus YBR136W, strain MEC1, hits give low values): 0.98 | normalized growth (locus YBR160W, strain CDC28, hits give low values): 0.975 | normalized growth (locus YDL017W, strain CDC7, hits give low values): 0.977 | normalized growth (locus YDL028C, strain MPS1, hits give low values): 0.981 | normalized growth (locus YDL101C, strain DUN1, hits give low values): 1.02 | normalized growth (locus YDL108W, strain KIN28, hits give low values): 0.973 | normalized growth (locus YDL132W, strain cdc53, hits give low values): 0.97 | normalized growth (locus YDL214C, strain PRR2, hits give low values): 0.783 | normalized growth (locus YDR052C, strain DBF4, hits give low values): 0.989 | normalized growth (locus YDR054C, strain cdc34, hits give low values): 0.95 | normalized growth (locus YDR226W, strain ADK1, hits give low values): 0.975 | normalized growth (locus YDR477W, strain SNF1, hits give low values): 0.804 | normalized growth (locus YER123W, strain YCK3, hits give low values): 0.735 | normalized growth (locus YER133W, strain GLC7, hits give low values): 0.848 | normalized growth (locus YFL009W, strain cdc4, hits give low values): 0.97 | normalized growth (locus YFL029C, strain CAK1, hits give low values): 0.958 | normalized growth (locus YFR003C, strain YPI1, hits give low values): 0.972 | normalized growth (locus YFR019W, strain FAB1, hits give low values): 0.801 | normalized growth (locus YFR028C, strain CDC14, hits give low values): 0.951 | normalized growth (locus YGR040W, strain KSS1, hits give low values): 0.848 | normalized growth (locus YGR052W, strain FMP48, hits give low values): 0.946 | normalized growth (locus YGR092W, strain DBF2, hits give low values): 0.781 | normalized growth (locus YHR030C, strain SLT2, hits give low values): 0.891 | normalized growth (locus YHR079C, strain IRE1, hits give low values): 0.876 | normalized growth (locus YHR082C, strain KSP1, hits give low values): 0.893 | normalized growth (locus YHR205W, strain SCH9, hits give low values): 0.453 (active) | normalized growth (locus YIL147C, strain SLN1, hits give low values): 0.978 | normalized growth (locus YJL095W, strain BCK1, hits give low values): 0.896 | normalized growth (locus YJL128C, strain PBS2, hits give low values): 0.932 | normalized growth (locus YJL157C, strain FAR1, hits give low values): 0.718 | normalized growth (locus YJR016C, strain ILV3, hits give low values): 0.978 | normalized growth (locus YJR066W, strain TOR1 (second series), hits give low values): 0.848 | normalized growth (locus YJR066W, strain TOR1, hits give low values): 0.935 | normalized growth (locus YKL048C, strain ELM1, hits give low values): 0.928 | normalized growth (locus YKL067W, strain YNK1, hits give low values): 0.805 | normalized growth (locus YKL101W, strain HSL1, hits give low values): 0.821 | normalized growth (locus YKL193C, strain SDS22, hits give low values): 0.969 | normalized growth (locus YKL203C, strain TOR2, hits give low values): 0.907 | normalized growth (locus YLR113W, strain HOG1, hits give low values): 0.803 (active) | normalized growth (locus YLR133W, strain CKI1, hits give low values): 0.675 (active) | normalized growth (locus YLR403W, strain SFP1, hits give low values): 0.704 | normalized growth (locus YML070W, strain DAK1, hits give low values): 0.755 | normalized growth (locus YMR001C, strain CDC5, hits give low values): 0.966 | normalized growth (locus YMR205C, strain PFK2 (second series), hits give low values): 0.832 | normalized growth (locus YMR277W, strain FCP1, hits give low values): 0.965 | normalized growth (locus YNL006W, strain LST8, hits give low values): 0.99 | normalized growth (locus YNL020C, strain ARK1, hits give low values): 0.753 | normalized growth (locus YNL161W, strain CBK1, hits give low values): 0.982 | normalized growth (locus YNL183C, strain NPR1, hits give low values): 0.878 | normalized growth (locus YNL207W, strain RIO2, hits give low values): 0.965 | normalized growth (locus YNL222W, strain SSU72, hits give low values): 0.967 | normalized growth (locus YNL307C, strain MCK1 (second series), hits give low values): 0.708 | normalized growth (locus YOL078W, strain AVO1, hits give low values): 0.964 | normalized growth (locus YOL136C, strain PFK27, hits give low values): 0.739 | normalized growth (locus YOR061W, strain CKA2, hits give low values): 0.714 | normalized growth (locus YOR119C, strain RIO1, hits give low values): 0.928 | normalized growth (locus YOR231W, strain MKK1, hits give low values): 0.864 | normalized growth (locus YOR329C, strain SCD5, hits give low values): 0.978 | normalized growth (locus YPL031C, strain PHO85, hits give low values): 0.773 | normalized growth (locus YPL153C, strain RAD53, hits give low values): 0.868 | normalized growth (locus YPL204W, strain HRR25, hits give low values): 0.902 | normalized growth (locus YPL209C, strain IPL1, hits give low values): 0.958 | normalized growth (locus YPL256C, strain CLN2, hits give low values): 0.857 (active) | normalized growth (locus YPR025C, strain CCL1, hits give low values): 0.963 | normalized growth (locus YPR106W, strain ISR1, hits give low values): 0.971 | normalized growth (locus YPR111W, strain DBF20, hits give low values): 0.966 | normalized growth (strain NNK1, hits give low values): 0.971 | normalized growth (strain TSCII, hits give low values): 0.968
